Source: paper PMC7862700, “An all-to-all approach to the identification of sequence-specific readers for epigenetic DNA modifications on cytosine”

Experiments:
Test in all cases: DAPPL (digital affinity profiling via proximity ligation, sequencing); 10 mM Tris-HCl pH 7.5, 50 mM NaCl, 1 mM DTT, 4% glycerol, room temperature, 30 min; GST-TFs on glutathione beads, 16-mer random dsDNA library, 0.1% formaldehyde crosslink after washing; high values mean tight binding
FLI1 = molecular target: T1, FLI1 (Homo sapiens, UniProt Q01543 1-452); settings: protein: recombinant; tags: N-terminal GST; dsDNA, one strand shown
T1 sequence: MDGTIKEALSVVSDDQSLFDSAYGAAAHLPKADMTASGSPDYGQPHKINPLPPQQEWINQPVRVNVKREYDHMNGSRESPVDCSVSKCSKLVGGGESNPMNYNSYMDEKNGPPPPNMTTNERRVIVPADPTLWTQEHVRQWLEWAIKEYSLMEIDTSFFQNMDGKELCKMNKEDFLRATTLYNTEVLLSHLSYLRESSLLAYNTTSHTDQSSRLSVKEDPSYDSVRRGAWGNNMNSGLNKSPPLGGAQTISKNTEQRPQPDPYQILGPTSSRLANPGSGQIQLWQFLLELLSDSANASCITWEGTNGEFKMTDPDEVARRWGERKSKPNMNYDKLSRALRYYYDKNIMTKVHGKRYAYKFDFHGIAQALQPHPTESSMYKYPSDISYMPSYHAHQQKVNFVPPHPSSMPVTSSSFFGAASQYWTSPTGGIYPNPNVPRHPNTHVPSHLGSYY
Procedure, shortened: (§1)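 Beads coated with glutathione captured GST-fused human transcription factors that had been expressed in yeast, and the factors were then given DNA barcodes and pooled with a tag-only sample. The pools were incubated with 200 nmole of a random double-stranded 16-mer DNA library in Tris/NaCl/DTT/glycerol buffer for 30 min at room temperature, washed, crosslinked with 0.1% formaldehyde and proximity-ligated with BsaI/T4 ligase at 37 °C for 1 h. PCR amplification and Illumina NextSeq500 sequencing came last. Binding signal is each hexamer's read frequency for a factor divided by its frequency for the tag-only sample.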

ELK1 = molecular target: T2, ELK1 (Homo sapiens, UniProt P19419 1-428); settings: protein: recombinant; tags: N-terminal GST; dsDNA, one strand shown
T2 sequence: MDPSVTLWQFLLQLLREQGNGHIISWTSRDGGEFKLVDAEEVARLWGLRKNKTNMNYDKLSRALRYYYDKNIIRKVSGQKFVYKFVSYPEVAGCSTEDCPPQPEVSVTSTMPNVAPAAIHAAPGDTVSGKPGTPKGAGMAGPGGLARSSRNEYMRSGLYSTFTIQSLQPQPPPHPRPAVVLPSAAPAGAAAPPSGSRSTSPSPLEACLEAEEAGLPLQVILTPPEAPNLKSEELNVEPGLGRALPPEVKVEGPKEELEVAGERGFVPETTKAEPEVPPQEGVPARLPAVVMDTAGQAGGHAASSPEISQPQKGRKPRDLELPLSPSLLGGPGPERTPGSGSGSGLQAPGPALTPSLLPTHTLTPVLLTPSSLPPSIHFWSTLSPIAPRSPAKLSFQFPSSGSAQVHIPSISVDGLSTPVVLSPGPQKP
Procedure, shortened: as §1

GABPA = molecular target: T3, GABPA (Homo sapiens, UniProt Q06546 1-454); settings: protein: recombinant; tags: N-terminal GST; dsDNA, one strand shown
T3 sequence: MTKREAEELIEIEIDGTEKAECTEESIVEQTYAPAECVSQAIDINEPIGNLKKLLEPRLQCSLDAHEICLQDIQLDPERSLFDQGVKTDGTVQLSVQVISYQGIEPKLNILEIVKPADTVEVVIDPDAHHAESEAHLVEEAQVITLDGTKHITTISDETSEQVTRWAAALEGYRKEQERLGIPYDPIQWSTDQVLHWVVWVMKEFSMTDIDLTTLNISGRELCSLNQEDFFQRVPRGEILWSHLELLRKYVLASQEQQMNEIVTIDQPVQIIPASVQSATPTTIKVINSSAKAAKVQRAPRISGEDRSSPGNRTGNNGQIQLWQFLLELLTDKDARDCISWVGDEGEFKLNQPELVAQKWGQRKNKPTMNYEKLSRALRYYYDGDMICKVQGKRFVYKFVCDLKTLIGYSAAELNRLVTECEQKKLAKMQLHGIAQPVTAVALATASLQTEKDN
Procedure, shortened: as §1

ERG = molecular target: T4, ERG (Homo sapiens, UniProt P11308 1-479); settings: protein: recombinant; tags: N-terminal GST; dsDNA, one strand shown
T4 sequence: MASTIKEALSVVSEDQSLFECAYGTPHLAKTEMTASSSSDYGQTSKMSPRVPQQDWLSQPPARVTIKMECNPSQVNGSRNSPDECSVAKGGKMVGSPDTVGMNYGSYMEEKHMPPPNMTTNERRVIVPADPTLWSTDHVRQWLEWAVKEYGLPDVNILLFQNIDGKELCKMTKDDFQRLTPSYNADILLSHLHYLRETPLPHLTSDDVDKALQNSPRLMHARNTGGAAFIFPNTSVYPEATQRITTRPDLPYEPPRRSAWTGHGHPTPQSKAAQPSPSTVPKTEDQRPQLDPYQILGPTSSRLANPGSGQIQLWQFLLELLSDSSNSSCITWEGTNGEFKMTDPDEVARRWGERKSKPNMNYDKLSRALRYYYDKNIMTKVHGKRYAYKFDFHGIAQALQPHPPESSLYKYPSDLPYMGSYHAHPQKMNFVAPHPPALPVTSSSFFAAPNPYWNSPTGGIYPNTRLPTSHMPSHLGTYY
Procedure, shortened: as §1

ELF1 = ELF1 (Homo sapiens, UniProt P32519 1-619); settings: protein: recombinant; tags: N-terminal GST; dsDNA, one strand shown
Procedure, shortened: as §1

EHF = molecular target: T5, EHF (Homo sapiens, UniProt Q9NZC4 1-300); settings: protein: recombinant; tags: N-terminal GST; dsDNA, one strand shown
T5 sequence: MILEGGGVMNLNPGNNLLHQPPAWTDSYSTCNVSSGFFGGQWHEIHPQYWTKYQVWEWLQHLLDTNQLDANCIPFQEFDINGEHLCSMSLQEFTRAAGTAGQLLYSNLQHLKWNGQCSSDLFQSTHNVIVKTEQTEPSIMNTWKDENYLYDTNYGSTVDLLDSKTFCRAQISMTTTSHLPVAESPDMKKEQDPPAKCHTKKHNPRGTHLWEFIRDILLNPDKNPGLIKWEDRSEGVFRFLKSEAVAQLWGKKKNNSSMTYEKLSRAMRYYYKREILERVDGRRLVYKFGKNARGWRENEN
Procedure, shortened: as §1

SPI1 = SPI1 (Homo sapiens, UniProt P17947 1-270); settings: protein: recombinant; tags: N-terminal GST; dsDNA, one strand shown
Procedure, shortened: as §1

SPIB = SPIB (Homo sapiens, UniProt Q01892 1-262); settings: protein: recombinant; tags: N-terminal GST; dsDNA, one strand shown
Procedure, shortened: as §1

ELK3 = molecular target: T6, ELK3 (Homo sapiens, UniProt P41970 1-407); settings: protein: recombinant; tags: N-terminal GST; dsDNA, one strand shown
T6 sequence: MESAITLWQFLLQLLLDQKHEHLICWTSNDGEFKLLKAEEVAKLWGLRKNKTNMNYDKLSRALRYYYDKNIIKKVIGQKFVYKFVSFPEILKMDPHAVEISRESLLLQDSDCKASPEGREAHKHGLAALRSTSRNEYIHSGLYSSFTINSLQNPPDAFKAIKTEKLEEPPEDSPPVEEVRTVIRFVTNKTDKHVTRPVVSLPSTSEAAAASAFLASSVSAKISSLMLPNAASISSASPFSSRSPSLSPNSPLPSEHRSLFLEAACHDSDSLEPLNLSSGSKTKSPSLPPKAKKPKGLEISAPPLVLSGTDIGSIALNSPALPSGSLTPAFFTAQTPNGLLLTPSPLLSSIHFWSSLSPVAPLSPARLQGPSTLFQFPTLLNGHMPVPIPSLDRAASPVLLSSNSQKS
Procedure, shortened: as §1

FEV = molecular target: T7, FEV (Homo sapiens, UniProt Q99581 1-238); settings: protein: recombinant; tags: N-terminal GST; dsDNA, one strand shown
T7 sequence: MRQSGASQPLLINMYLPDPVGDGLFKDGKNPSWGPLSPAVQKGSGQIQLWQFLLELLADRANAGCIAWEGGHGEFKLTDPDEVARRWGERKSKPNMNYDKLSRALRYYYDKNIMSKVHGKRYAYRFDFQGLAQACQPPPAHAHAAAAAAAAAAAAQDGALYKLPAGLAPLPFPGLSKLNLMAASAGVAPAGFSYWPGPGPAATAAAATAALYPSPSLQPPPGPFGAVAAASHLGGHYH
Procedure, shortened: as §1

ETV5 = ETV5 (Homo sapiens, UniProt P41161 1-510); settings: protein: recombinant; tags: N-terminal GST; dsDNA, one strand shown
Procedure, shortened: as §1

HSF1 = HSF1 (Homo sapiens, UniProt Q00613 1-529); settings: protein: recombinant; tags: N-terminal GST; chain copies: 3; dsDNA, one strand shown
Procedure, shortened: as §1

SPIC = molecular target: T8, SPIC (Homo sapiens, UniProt Q8N5J4 1-248); settings: protein: recombinant; tags: N-terminal GST; dsDNA, one strand shown
T8 sequence: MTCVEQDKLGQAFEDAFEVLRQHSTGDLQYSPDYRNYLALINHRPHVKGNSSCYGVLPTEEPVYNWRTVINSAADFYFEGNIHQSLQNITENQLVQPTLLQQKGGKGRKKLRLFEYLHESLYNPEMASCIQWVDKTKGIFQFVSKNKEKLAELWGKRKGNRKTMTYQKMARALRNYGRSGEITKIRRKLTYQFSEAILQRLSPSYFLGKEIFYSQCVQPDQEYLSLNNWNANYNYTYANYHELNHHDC
Procedure, shortened: as §1

ELF4 = ELF4 (Homo sapiens, UniProt Q99607 1-663); settings: protein: recombinant; tags: N-terminal GST; dsDNA, one strand shown
Procedure, shortened: as §1

ELK4 = molecular target: T9, ELK4 (Homo sapiens, UniProt P28324-2 1-405); settings: protein: recombinant; tags: N-terminal GST; dsDNA, one strand shown
T9 sequence: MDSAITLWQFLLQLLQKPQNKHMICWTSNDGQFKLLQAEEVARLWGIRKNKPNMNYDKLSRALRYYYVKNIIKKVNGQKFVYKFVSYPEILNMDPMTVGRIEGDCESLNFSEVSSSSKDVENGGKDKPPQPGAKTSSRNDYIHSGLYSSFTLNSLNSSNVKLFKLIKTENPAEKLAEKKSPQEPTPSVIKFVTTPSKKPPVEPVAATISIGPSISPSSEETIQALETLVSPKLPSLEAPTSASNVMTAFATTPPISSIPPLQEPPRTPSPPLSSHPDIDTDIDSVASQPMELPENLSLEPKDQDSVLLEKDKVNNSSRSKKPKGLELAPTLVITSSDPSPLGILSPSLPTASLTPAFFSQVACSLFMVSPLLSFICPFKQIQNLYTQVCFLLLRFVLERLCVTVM
Procedure, shortened: as §1

ETV2 = molecular target: T10, ETV2 (Homo sapiens, UniProt O00321 1-342); settings: protein: recombinant; tags: N-terminal GST; dsDNA, one strand shown
T10 sequence: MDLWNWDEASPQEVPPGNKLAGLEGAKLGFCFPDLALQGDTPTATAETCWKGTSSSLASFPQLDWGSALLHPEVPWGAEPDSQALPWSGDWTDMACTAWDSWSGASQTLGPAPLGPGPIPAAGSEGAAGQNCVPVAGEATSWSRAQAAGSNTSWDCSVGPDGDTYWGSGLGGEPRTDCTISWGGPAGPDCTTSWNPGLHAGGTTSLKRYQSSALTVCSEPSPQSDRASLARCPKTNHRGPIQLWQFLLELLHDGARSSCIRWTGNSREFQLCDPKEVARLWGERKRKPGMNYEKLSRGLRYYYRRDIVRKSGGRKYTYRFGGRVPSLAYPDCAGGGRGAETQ
Procedure, shortened: as §1

ELF3 = molecular target: T11, ELF3 (Homo sapiens, UniProt P78545 1-371); settings: protein: recombinant; tags: N-terminal GST; dsDNA, one strand shown
T11 sequence: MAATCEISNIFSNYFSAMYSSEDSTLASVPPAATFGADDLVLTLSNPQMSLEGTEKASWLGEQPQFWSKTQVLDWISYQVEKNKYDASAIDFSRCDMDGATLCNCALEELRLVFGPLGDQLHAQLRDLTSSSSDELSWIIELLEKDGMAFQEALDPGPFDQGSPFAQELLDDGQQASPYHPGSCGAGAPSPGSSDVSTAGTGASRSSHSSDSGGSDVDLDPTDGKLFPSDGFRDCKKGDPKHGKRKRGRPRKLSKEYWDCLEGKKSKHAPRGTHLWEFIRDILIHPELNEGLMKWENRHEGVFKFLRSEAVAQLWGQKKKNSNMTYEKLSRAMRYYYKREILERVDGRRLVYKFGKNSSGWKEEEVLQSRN
Procedure, shortened: as §1

CRX = CRX (Homo sapiens, UniProt O43186 1-299); settings: protein: recombinant; tags: N-terminal GST; dsDNA, one strand shown
Procedure, shortened: as §1

ETV1 = ETV1 (Homo sapiens, UniProt P50549 1-477); settings: protein: recombinant; tags: N-terminal GST; dsDNA, one strand shown
Procedure, shortened: as §1

Chain of CRX (O43186 whole entry): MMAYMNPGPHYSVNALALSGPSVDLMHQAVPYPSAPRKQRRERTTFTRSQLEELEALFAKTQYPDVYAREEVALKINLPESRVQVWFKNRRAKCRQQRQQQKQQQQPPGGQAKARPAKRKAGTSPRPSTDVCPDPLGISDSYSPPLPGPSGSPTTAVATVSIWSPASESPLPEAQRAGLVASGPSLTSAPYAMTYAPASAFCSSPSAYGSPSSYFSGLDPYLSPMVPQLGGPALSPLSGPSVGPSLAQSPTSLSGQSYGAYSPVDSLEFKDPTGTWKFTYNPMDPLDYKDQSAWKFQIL
Chain of ETV1 (P50549 whole entry): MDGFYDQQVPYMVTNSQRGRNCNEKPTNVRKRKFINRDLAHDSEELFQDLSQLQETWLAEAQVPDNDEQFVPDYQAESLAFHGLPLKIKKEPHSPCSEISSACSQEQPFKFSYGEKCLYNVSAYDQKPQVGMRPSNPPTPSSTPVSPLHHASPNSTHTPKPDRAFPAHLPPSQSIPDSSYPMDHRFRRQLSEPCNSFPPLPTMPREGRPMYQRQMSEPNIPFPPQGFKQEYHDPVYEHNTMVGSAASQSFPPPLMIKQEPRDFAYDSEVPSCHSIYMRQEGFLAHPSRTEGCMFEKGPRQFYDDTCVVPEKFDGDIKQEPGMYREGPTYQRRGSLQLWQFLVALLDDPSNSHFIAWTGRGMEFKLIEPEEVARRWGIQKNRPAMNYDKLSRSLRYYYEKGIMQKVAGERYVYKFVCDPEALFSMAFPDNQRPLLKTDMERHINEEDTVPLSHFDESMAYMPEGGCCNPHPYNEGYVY
Chain of SPIB (Q01892 whole entry): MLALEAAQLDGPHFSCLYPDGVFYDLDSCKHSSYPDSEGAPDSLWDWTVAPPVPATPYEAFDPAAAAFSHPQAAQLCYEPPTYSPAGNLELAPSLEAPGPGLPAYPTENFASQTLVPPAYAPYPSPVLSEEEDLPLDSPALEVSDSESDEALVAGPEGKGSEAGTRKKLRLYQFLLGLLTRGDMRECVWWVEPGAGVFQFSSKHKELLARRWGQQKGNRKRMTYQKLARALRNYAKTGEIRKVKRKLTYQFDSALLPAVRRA
Chain of ETV5 (P41161 whole entry): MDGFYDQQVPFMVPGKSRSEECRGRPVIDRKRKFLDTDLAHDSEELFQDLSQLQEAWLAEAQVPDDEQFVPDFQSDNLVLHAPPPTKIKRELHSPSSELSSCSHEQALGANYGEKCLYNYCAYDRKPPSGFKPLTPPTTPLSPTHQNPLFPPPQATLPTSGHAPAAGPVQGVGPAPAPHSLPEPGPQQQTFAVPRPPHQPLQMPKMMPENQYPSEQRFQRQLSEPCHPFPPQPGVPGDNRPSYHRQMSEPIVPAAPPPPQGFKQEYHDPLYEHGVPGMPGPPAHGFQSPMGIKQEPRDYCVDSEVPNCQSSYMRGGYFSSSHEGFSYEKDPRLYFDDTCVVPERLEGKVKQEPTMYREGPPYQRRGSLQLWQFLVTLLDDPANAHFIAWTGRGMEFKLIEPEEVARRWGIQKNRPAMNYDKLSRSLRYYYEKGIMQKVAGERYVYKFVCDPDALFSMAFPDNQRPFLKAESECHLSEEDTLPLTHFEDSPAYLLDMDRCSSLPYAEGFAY
Chain of ELF4 (Q99607 whole entry): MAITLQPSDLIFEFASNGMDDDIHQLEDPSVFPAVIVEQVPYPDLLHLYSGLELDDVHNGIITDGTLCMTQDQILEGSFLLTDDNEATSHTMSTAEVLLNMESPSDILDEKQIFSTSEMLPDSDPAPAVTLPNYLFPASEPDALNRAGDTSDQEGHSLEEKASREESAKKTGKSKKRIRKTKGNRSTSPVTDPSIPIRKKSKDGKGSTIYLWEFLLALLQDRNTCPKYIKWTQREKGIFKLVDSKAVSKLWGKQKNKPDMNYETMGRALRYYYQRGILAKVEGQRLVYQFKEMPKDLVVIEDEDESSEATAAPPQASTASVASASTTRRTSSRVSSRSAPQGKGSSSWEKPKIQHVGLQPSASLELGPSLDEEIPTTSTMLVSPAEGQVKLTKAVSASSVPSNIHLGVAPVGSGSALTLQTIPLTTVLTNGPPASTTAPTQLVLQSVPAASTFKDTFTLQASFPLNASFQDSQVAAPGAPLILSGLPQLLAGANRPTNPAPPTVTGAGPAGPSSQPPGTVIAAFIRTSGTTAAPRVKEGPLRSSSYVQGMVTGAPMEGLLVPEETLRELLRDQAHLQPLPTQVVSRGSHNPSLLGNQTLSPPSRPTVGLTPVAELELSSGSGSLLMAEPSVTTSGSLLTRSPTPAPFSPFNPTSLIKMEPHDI
Chain of HSF1 (Q00613 whole entry): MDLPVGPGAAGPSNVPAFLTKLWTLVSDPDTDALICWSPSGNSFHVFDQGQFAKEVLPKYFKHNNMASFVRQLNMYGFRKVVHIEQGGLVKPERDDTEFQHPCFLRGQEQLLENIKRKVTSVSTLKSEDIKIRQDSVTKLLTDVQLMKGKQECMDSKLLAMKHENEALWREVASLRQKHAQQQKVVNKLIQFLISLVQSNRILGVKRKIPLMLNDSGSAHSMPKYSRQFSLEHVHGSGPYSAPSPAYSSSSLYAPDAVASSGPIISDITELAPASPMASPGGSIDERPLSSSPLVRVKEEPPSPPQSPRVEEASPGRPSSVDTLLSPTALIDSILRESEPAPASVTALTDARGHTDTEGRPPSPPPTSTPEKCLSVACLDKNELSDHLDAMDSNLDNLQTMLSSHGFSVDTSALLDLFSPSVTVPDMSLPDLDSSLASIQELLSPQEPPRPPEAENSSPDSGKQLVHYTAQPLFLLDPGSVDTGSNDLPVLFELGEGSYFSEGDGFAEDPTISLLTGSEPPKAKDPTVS
Chain of ELF1 (P32519 whole entry): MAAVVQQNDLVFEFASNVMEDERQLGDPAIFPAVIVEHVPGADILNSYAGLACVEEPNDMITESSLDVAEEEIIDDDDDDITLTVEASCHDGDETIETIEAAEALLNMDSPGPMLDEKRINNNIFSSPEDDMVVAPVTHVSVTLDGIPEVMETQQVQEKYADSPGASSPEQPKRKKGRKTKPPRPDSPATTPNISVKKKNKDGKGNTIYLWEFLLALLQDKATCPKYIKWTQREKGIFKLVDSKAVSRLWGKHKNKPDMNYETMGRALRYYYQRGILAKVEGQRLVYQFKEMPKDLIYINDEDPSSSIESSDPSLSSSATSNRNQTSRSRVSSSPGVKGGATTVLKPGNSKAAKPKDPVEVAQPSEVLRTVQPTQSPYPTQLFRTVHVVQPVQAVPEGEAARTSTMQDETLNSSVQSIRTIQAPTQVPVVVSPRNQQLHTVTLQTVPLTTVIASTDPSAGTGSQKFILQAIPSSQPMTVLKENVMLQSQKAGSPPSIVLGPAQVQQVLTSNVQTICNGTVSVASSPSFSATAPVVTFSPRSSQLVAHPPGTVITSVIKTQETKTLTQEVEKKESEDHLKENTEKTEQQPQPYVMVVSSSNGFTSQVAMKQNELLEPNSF

CTAACC
binding signal (FLI1): 1.12 fold enrichment (6-mer frequency, TF over GST control)
binding signal (ELK1): 1.23 fold enrichment (6-mer frequency, TF over GST control)
binding signal (GABPA): 1.09 fold enrichment (6-mer frequency, TF over GST control)
binding signal (ERG): 1.16 fold enrichment (6-mer frequency, TF over GST control)
binding signal (ELF1): 1.12 fold enrichment (6-mer frequency, TF over GST control)
binding signal (EHF): 1.17 fold enrichment (6-mer frequency, TF over GST control)
binding signal (SPI1): 1.14 fold enrichment (6-mer frequency, TF over GST control)
binding signal (SPIB): 1.08 fold enrichment (6-mer frequency, TF over GST control)
binding signal (ELK3): 1.29 fold enrichment (6-mer frequency, TF over GST control)
binding signal (FEV): 1.16 fold enrichment (6-mer frequency, TF over GST control)
binding signal (ETV5): 1.19 fold enrichment (6-mer frequency, TF over GST control)
binding signal (HSF1): 1.05 fold enrichment (6-mer frequency, TF over GST control)
binding signal (SPIC): 1.08 fold enrichment (6-mer frequency, TF over GST control)
binding signal (ELF4): 1.2 fold enrichment (6-mer frequency, TF over GST control)
binding signal (ELK4): 1 fold enrichment (6-mer frequency, TF over GST control)
binding signal (ETV2): 1.11 fold enrichment (6-mer frequency, TF over GST control)
binding signal (ELF3): 1.27 fold enrichment (6-mer frequency, TF over GST control)
binding signal (CRX): 1.09 fold enrichment (6-mer frequency, TF over GST control)
binding signal (ETV1): 1.16 fold enrichment (6-mer frequency, TF over GST control)
